Data: PubChem BioAssay (NCATS)
Results filed as inconclusive are left out. Where a call stands in place of a potency, no number is given. The source made the active and inactive calls. Calls come from the whole dose curve; as a rule, active = well fitted inhibition curve with a large enough effect; inconclusive = small, poorly fitted or top-dose-only effect; inactive = flat fitted curve, though single readings scatter.

Assay: P-glycoprotein substrates identified in KB-8-5-11 adenocarcinoma cell line, qHTS therapeutic library screen (AID 1346987); note: nearly all actives have a fitted effect of over 65% in size
Settings: KB-8-5-11 (P-gp overexpressing) viability, CellTiter-Glo, 72 h; series mostly up to 44.5 µM
Procedure, shortened: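 Human cervical adenocarcinoma KB-8-5-11 cells, selected in colchicine to over-express P-gp and assayed without it, were exposed for 72 h to titrated compounds. An ATP-based luminescent viability signal gave AC50.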
Potency is the fitted concentration of half-maximal effect.

SMILES | Potency | outcome
CNc1cc2[nH]c(=O)n(-c3ccc(NC(=O)NS(=O)(=O)c4ccc(Cl)s4)cc3)c(=O)c2cc1F | inactive | 
C[C@@H]1CC[C@@]23CC[C@]4(C)[C@@](C=CC5[C@@]6(C)CC[C@H](O)C(C)(C)C6CC[C@]54C)(OC2=O)C3[C@H]1C (stereo partly drawn) | inactive | 
Cc1cc2c(N3CCCC3)nc(N3CCCC3)nc2n1C | inactive | 
OC1C=C2C3CN(Cc4cc5c(cc43)OCO5)C2CC1O (stereo not drawn) | 13 µM (active) | 
Cc1cc(-c2cnc(N)c3c(-c4ccc5scnc5c4)csc23)n(C)n1 | 8.2 µM (active) | 
CC1=C(C(=O)OC2CCCCC2)C(c2ccc([N+](=O)[O-])cc2)C2=C(CC(C)(C)CC2=O)N1 (stereo not drawn) | inactive | 
CNCc1cc(-c2ccccc2F)n(S(=O)(=O)c2cccnc2)c1 | inactive | 
C=C(C)C(=O)O[C@H]1C[C@@](C)(O)C2(O)CCC(C)(/C=C3/OC(=O)C(COC)=C31)O2 (stereo partly drawn) | 6.4 µM (active) | 
CC(=O)c1ccc2c(c1)[C@H](NC(=O)c1ccc(F)c(Cl)c1)[C@H](O)C(C)(C)O2 | inactive | 
CC1(NC(=O)c2ccc(C#Cc3cccc(F)c3)cn2)COC1 | inactive | 
COCc1c(Cl)ccc2c1CC[C@H]2c1ncc[nH]1 | inactive | 
CC[C@H]1OC(=O)[C@H](C)[C@@H](O[C@H]2C[C@@](C)(OC)[C@@H](O)[C@H](C)O2)[C@H](C)[C@@H](O[C@@H]2O[C@H](C)C[C@H](N(C)C)[C@H]2O)[C@](C)(O)C[C@@H](C)[C@@H]2N[C@@H](COCCOC)O[C@@H]([C@H]2C)[C@]1(C)O | inactive | 
CC1(CO)CC2C(O)C3=C(CC(C)(O)C2C1)C(=O)OC3 (stereo not drawn) | inactive | 
C/C(=C/CO)CCC1C(C)CCC2C(C)(C)CCCC12C (stereo not drawn) | inactive | 
CC1(C)OC[C@H](NC(=O)Nc2ccc(Br)cc2Br)[C@H](c2ccccc2)O1 | inactive | 
CC[N+]1(C/C2=C/CCCCCC2)CCC(NC(=O)C2c3cc(Cl)ccc3Oc3ccc(Cl)cc32)CC1 (stereo not drawn) | inactive | 
Cc1ccc(C(=O)Nc2ccc(CN3CCN(C)CC3)c(C(F)(F)F)c2)cc1C#Cc1cnc2[nH]ncc2c1 | 20.6 µM (active) | 
CCn1c(=O)n([C@H]2CCCN(c3nccc(-c4cc5ccccc5o4)n3)C2)c2ccccc21 | inactive | 
CCOC(=O)CCNc1cc(N2CCc3ccccc3CC2)nc(-c2cccnc2)n1 | inactive | 

SMILES | Potency | outcome
COC1CC(O[C@H]2CC[C@]3(C)C4CC[C@]5(C)C(C6=CC(=O)OC6)=CCC56OC46CC[C@@H]3C2)OC(C)C1O[C@@H]1O[C@H](CO[C@@H]2O[C@H](CO)[C@@H](O)[C@H](O)[C@H]2O)[C@@H](O)[C@H](O)[C@H]1O (stereo partly drawn) | 3.1 µM (active) | 
Cc1ccc(C)c(-c2cc(C(F)(F)F)nn2-c2ccc(S(N)(=O)=O)cc2)c1 | 23.1 µM (active) | 
Cc1csc(N(C(=O)CSc2ccc(-c3ccccc3)nn2)C2CC2)n1 | inactive | 
Nc1c(S(=O)(=O)c2ccccc2)c2nc3ccccc3nc2n1-c1ccc(F)cc1 | inactive | 
C=C1C(=O)OC2/C=C(\CO)CC/C=C(\C=O)C(OC)C(OC(=O)C(C)CC)C12 (stereo not drawn) | inactive | 
COc1cc(O)cc(OC2OC(CO)C(O)C(O)C2O)c1 (stereo not drawn) | inactive | 
C/C(=C\CCC(C)C1=CCC2(C)OC3=C(CC12)C(=O)C(O)CC3)CO (stereo not drawn) | inactive | 
C=C(C)C1=C[C@@]2(C)C(=CC1=O)CC[C@@H](O)[C@@H]2C | inactive | 
CC(=O)O[C@@H]1[C@@H](OC(C)=O)[C@H](C)O[C@@H](O[C@H]2[C@@H]3C=CO[C@@H](O[C@@H]4O[C@H](CO)[C@@H](O)[C@H](O)[C@H]4O)[C@@H]3[C@@]3(CO)O[C@@H]23)[C@@H]1OC(=O)/C=C/c1ccccc1 | inactive | 
O=C(NCC(=O)N1CCCC1)Nc1ccc2cnccc2c1 | inactive | 
Cc1cn(CCN2CCN(c3ccccc3-c3cc(C#N)cc(C(=O)NCCCN4CCCC4)c3)CC2)c2ccccc12 | 18.4 µM (active) | 
CCOc1ccc(Cc2nc(-c3c(C)nc4ccccn34)cs2)cc1 | 0.0184 µM (active) | 
Cc1ccc(-c2ncccn2)c(C(=O)N2C[C@H](COc3ccc(F)cn3)CC[C@H]2C)c1 | inactive | 
C=C1CCCC2(C)CCC(C(C)(C)OC3OC(C)C(O)C(O)C3OC(=O)/C(C)=C\C)CC12 (stereo not drawn) | inactive | 
O=C(NC[C@H]1CN(c2ccc(N3CCOCC3=O)cc2)C(=O)O1)c1ccc(Cl)s1 | inactive | 
Cc1cnn(-c2ccccc2)c1NC(=O)COCc1ccccc1 | inactive | 
CC(=O)O[C@@H]1[C@H](O[C@@H]2O[C@@H](CO)[C@H](O)[C@H]2O)[C@@H](O[C@@H]2O[C@@H](C)[C@H](O[C@@H]3OC[C@@H](O)[C@H](O)[C@H]3O)[C@@H](O)[C@H]2O)[C@H](OC(=O)[C@]23CCC(C)(C)C[C@H]2C2=CCC4[C@@]5(C)CC[C@H](O[C@@H]6O[C@H](C(=O)O)[C@@H](O)[C@H](O)[C@H]6O[C@@H]6O[C@H](CO)[C@H](O)[C@H](O)[C@H]6O)[C@@](C)(C=O)C5CC[C@@]4(C)[C@]2(C)C[C@H]3O)O[C@@H]1C (stereo partly drawn) |  | inactive [at 9.29 µM]
CC1CCC/C=C/C(=O)c2c(O)cc(O)cc2CC(=O)O1 (stereo not drawn) | 5.8 µM (active) | 
CCN1CCN(Cc2ccc(NC(=O)c3ccc(C)c(Oc4ccnc5[nH]ccc45)c3)cc2C(F)(F)F)CC1 | 10.1 µM (active) | 
